A selection: hits, their analogues and other compounds. The true share with any hit is near 21%.
HCV inhibitor – blocks hepatitis C virus; Huh7.5.1 HCVcc-Cre infection, luciferase reporter, 44 h; 340,000 tested, 3.4% active; AID 651820; Potency, µM (highest dose often 41.8 µM), for the others: at the highest dose activity change, negative = inhibition, usual class: inhibitors; further: potency means the concentration at half of the fitted maximal effect; on the % scale 0 is the no-effect control and ±100 the full control effect
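After 44 h co-culture of compound, cells and HCVcc-Cre (~0.5 moi), substrate is added for 15 min at room temperature and luciferase measured over 15 sec. Cells were seeded at 1,000/well and pre-cultured 4 h.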
Pf growth 48h – P. falciparum growth inhibition at 48 hours (one generation); P. falciparum luciferase growth in erythrocytes, 48 h; 310,000 tested, 5.9% active; Potency, µM (series often up to 28.7 µM), for the others: at the top dose activity change, negative = inhibition, hits mostly inhibitors; further: potency means the concentration at half of the fitted maximal effect; on the % scale 0 is the no-effect control and ±100 the full control effect
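In quantitative HTS format, infected erythrocytes bearing luciferase-reporter parasites were treated for a single generation at 37 C. Luminescence after adding detection reagent served as the growth measure.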
Pf growth 96h – P. falciparum growth inhibition at 96 hours. P. falciparum luciferase reporter growth, 96 h. Potency, µM (highest dose often 28.7 µM), without a hit: at the top dose activity change, negative = inhibition, actives largely listed as inhibitors. 320,000 tested, 6.9% active. AID 504834; further: potency means the concentration at half of the fitted maximal effect; on the % scale 0 is the no-effect control and ±100 the full control effect
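Erythrocytes infected with luciferase-expressing P. falciparum were dispensed at 2% hematocrit and 0.05% parasitemia (final), then incubated with compounds 96 hours at 37 C in 5% CO2. Luminescence after detection reagent addition reported growth.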
AMA1-RON2 inh – disrupts binding of P. falciparum AMA1 to RON2 | 360,000 tested, 0.2% active | AlphaScreen AMA1-biotinylated RON2 peptide binding | Potency, µM (titrated, usually from 58.2 µM), inactives show top-dose activity change, negative = inhibition, actives largely listed as inhibitors;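 further: potency means the concentration at half of the fitted maximal effect; 0% = vehicle wells and -100% = peptide control; nearly all actives have a fitted effect of over 45% in size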
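AMA1 (3D7) with his tag at 25 nM final met compounds first, then biotinylated RON2 peptide at 25 nM; detection used donor plus acceptor beads, 10 µg/mL apiece, read by AlphaScreen after 30 min at room temperature.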
CHX counter – counter-screen for Shiga toxin inhibitors: cycloheximide protein synthesis inhibition | cell reporter, cycloheximide protein synthesis inhibition counterscreen | max response, % | 300,000 tested, 12% active; in the data active means max response mostly above about 13%, no sharp cut-off; inactive means mostly below about 14%; further: read at 38.3 µM for the half of the compounds with a filed dose; 0% is about no effect
Shiga toxin inh – Shiga toxin inhibition; 290,000 tested, 9.2% active; AID 2315; inhibition, % at 38.7 µM; Vero cells, Shiga toxin protein synthesis inhibition reporter; in the data active means inhibition mostly above about 28%, no sharp cut-off; inactive means mostly below about 43%; further: 0% is about no effect
* hit, by the source's call; ? = inconclusive; . = no result shown; [ ] = remark or other dose. Unless noted, the call rests on the fitted dose curve; in most records, active means well fitted curve in the direction sought with a large enough effect; inconclusive means small, poorly fitted or top-dose-only effect, or another doubt; inactive means no such curve, though single readings can be large; an effect the other way counts as inactive or inconclusive.

SMILES	HCV inhibitor	Pf growth 48h	Pf growth 96h	AMA1-RON2 inh	CHX counter	Shiga toxin inh
N#C/C(=C\c1c(Oc2ccccc2Cl)nc2ccccn2c1=O)C(=O)NC1CCS(=O)(=O)C1 (stereo not drawn)	-2%	-23%	0%	-20%	-3	-6
CC(C)(C)N1C(=O)c2ccccc2NC(=O)C1C(=O)NCCOc1ccccc1 (stereo not drawn)	.	.	.	2%	.	.
Nc1ccc2oc(-c3cc(Br)ccc3Cl)nc2c1	?	58%	.	23%	-4	4
COc1ccc(/C=N/Nc2nc3ccccc3c(=O)n2-c2ccccc2)cc1OC	?	23%	?	9%	21*	24
Cc1cc(/C=C2\C(=O)NC(=O)N(Cc3ccco3)C2=O)c(C)n1-c1ccc(C(=O)O)cc1	18%	13%	-2%	5%	-2	6
CCC(C)NC(=O)c1ccc(N2CC3CC(C2)c2cccc(=O)n2C3)c(NC(=O)c2ccc(Br)o2)c1 (stereo not drawn)	-11%	?	9.3µM*	0%	-8	-4
O=C(O)CCc1ccc(-c2ccc(Cl)cc2)o1	13%	.	?	9%	12	36
CN1CCN(c2ccc(Cl)cc2NC(=O)c2ccc(S(=O)(=O)N(C)C)cc2)CC1	11%	.	3.3µM*	-4%	5	-11
CC1CCCN(S(=O)(=O)c2ccc(NC(=O)C3CC(=O)N(c4ccccc4)C3)cc2)C1 (stereo not drawn)	?	0%	9.3µM*	-7%	10	12
Cc1ccc(CNC(=O)c2ccc(N3CCC4(CC3)CC(c3ccccc3)=NO4)c(NC(=O)c3ccc(Cl)c([N+](=O)[O-])c3)c2)cc1	11µM*	?	?	-4%	.	.
O=C(Nc1ccccc1)[C@@H]1[C@@H]2C(=O)N(c3ccc(F)cc3)C(=O)[C@@H]2[C@H]2C=CC=NN21	14%	-7%	2%	-18%	6	25
CCCN(CC(=O)Nc1ccccc1OC)C(=O)c1ccc(COc2ccccc2)o1	?	15µM*	?	-2%	.	.
Cc1cccc(-c2noc(CN(C)C(=O)c3ccoc3C)n2)c1	-13%	10%	-8%	-18%	11	60*
CC(=O)Nc1ccc(S(=O)(=O)Nc2ccc3c(c2)OCCO3)cc1	-19%	22%	-5%	-7%	5	-6
Cc1ccc(NC2CCCN(C(=O)CCc3ccncc3)C2)cc1C (stereo not drawn)	2%	-7%	-13%	-3%	1	-4
O=[N+]([O-])c1cc2c(c(CSc3ncccn3)c1)OCOC2	?	58%	57%	-7%	21*	60
CCN1/C(=C/c2sc(-c3ccccc3C)c[n+]2C)Sc2ccccc21	3.5µM*	?	-10%	4%	12	-17
COc1cccc(CNC(=O)[C@@H]2CCCN2C(=O)[C@@H]2CCCN2S(=O)(=O)c2ccc(OC)c(C)c2)c1	.	.	.	-5%	.	.
Cc1cc(C)c2sc(NC(=O)C3CC3)nc2c1	-29%	47%	65%	24%	27*	42*
O=S(=O)(Nc1c(O)ccc2ccccc12)c1ccc(F)cc1	-12%	.	.	4%	.	.
COc1cccc(OC)c1C(=O)Nc1nc(-c2ccccc2)cs1	?	?	3%	0%	4	.
O=S(=O)(Cc1ccccc1)NCCc1cccc(Cl)c1	3%	-19%	3.3µM*	-5%	-2	25
Cc1ccc(N=c2c([N+](=O)[O-])nn(-c3ccc4c(c3)OCCO4)n2O)cc1F	?	159%	?	10%	33*	141*
C=CCNC(=S)NNC(=O)COc1cccc(Cl)c1	-8%	7%	44%	30%	7	13
COc1ccc(NC(=O)c2cc(F)c(F)cc2Cl)cc1Cl	-12%	42%	29%	1%	46*	50*
SMILES	HCV inhibitor	Pf growth 48h	Pf growth 96h	AMA1-RON2 inh	CHX counter	Shiga toxin inh
CNC(=S)Nc1ccc(OCc2ccccc2)cc1	-6%	41%	?	-36%	44*	48*
CC(C)NC(=O)CN(Cc1ccc(F)cc1)C(=O)CCC(=O)Nc1ccccn1	18%	26%	4%	2%	-3	10
CC(CC(=O)N1CCc2ccccc21)S(=O)(=O)c1ccc2c(c1)NC(=O)CO2 (stereo not drawn)	16%	-4%	10µM*	12%	4	6
O=C(CSc1nccn(-c2ccc(Br)cc2)c1=O)NCc1ccccc1	6%	13µM*	?	-7%	.	.
O=C(NC1CCSc2ccccc21)c1ccccc1Cl (stereo not drawn)	-1%	-4%	-22%	-18%	39*	37*
COc1cc2nc(Nc3cccc(F)c3)nc(N)c2cc1OC	-10%	0.41µM*	?	-9%	14	24
Cc1ccc(SC(C)C(=O)NCC(C)C)cc1 (stereo not drawn)	11%	15µM*	-7%	1%	9	12
O=C1Nc2cc(S(=O)(=O)N3CCCC3)ccc2N2CCCC12 (stereo not drawn)	4%	17µM*	-17%	-2%	4	-12
CCOc1ccc(N(CC(=O)N2CCOCC2)S(=O)(=O)c2ccc(Cl)cc2)cc1	11%	-2%	1%	5%	-6	-15
CCOC(=O)C1=C(CSCc2ccccc2)NC(=O)NC1c1cc(C)ccc1C (stereo not drawn)	?	13µM*	.	-10%	-2	-20
C/C(=N\NC(=O)c1cccs1)c1ccc2ccccc2c1	18%	20%	19%	-13%	37*	41*
COc1ccccc1CNC(=O)Cc1ccc(OC)c(OC)c1	1%	9%	-21%	-1%	-2	-5
COc1ccccc1NC(=O)Nc1cccc(C)n1	-8%	-17%	78%	2%	8	24
COC(=O)c1ccc(CN2CCCC(CO)(Cc3ccc(F)cc3F)C2)cc1 (stereo not drawn)	-1%	2%	40%	-11%	2	-3
CN(CCC#N)C(=S)Nc1ccc(S(=O)(=O)N2CCOCC2)cc1	19%	-6%	8%	-3%	-3	1
CN1CCN(C(c2ccc(F)cc2)c2ccc3cccnc3c2O)CC1 (stereo not drawn)	10%	.	.	44%	.	.
CC(CN(C)Cc1ccccc1)OC(=O)c1ccccc1F (stereo not drawn)	6%	5%	29%	1%	0	-9
Cn1cc([N+](=O)[O-])c(C(=O)Nc2ccn(C34CC5CC(CC(C5)C3)C4)n2)n1	2%	0%	-14%	10%	15*	2
OC(Cc1ccccc1Br)c1ncc(-c2cccc(C(F)(F)F)c2)[nH]1 (stereo not drawn)	.	.	.	-20%	.	.
O=C(CSc1nc2ccccc2o1)N1CCN(C(=O)c2ccco2)CC1	9%	25%	6%	52%	-2	-4
C[C@@H]1CN([C@H](C)CO)S(=O)(=O)c2ccc(Br)cc2O[C@H]1CN(C)S(C)(=O)=O	.	.	.	-5%	.	.
COc1cc2cc(CCCOC(=O)c3ccc(C#N)cc3)oc(=O)c2cc1OC	17%	3%	-1%	-2%	.	.
Cc1ccc(C(=O)NCCSC(C)(C)C)cc1	9%	.	72%	2%	43*	31
